Sampled rows, rich in hits. Any-hit rate of the full collection: about 21%.
Pf growth 96h – inhibits malaria parasite growth, 96 h. AID 504834. 320,000 compounds, 6.9% hits. Potency, µM (titrated, usually from 28.7 µM), inactives show top-dose activity change, negative = inhibition, most hits filed as inhibitors. P. falciparum luciferase reporter growth, 96 h; active = well fitted inhibition curve with a large enough effect; inconclusive = small, poorly fitted or top-dose-only effect, or another doubt; inactive = no such curve, though single readings can be large or run the other way; note: potency is the fitted concentration of half-maximal effect; % is set by controls: 0 for no effect and ±100 for the full control effect
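P. falciparum expressing integrated firefly luciferase, in erythrocytes at 2% hematocrit, 0.05% parasitemia, incubated with compounds 96 h at 37 C, 5% CO2. Growth inhibition read as loss of luminescence; two-generation exposure targets delayed-death apicoplast inhibitors.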
NS1 function inh – influenza NS1 inhibition. Potency, µM (series often up to 46.1 µM), without a hit: top-dose activity, positive = more growth. 270,000 compounds, 0.4% hits; note: potency is the fitted concentration of half-maximal effect; actives are rising curves; nearly all actives have a fitted effect of over 50% in size
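A cell-based growth assay was used: compounds that relieve NS1-induced slow growth of budding yeast raise OD600. Assay medium was yeast nitrogen base with ammonium sulphate and -URA supplement, pH 6.0, with 2% galactose.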
Pf growth 48h – P. falciparum growth inhibition at 48 hours (one generation) | P. falciparum luciferase growth in erythrocytes, 48 h | Potency, µM (series often up to 28.7 µM), without a hit: top-dose activity change, negative = inhibition, usual class: inhibitors | 310,000 compounds, 5.9% hits | AID 504832; active = well fitted inhibition curve with a large enough effect; inconclusive = small, poorly fitted or top-dose-only effect, or another doubt; inactive = no such curve, though single readings can be large or run the other way; note: potency is the fitted concentration of half-maximal effect; % is set by controls: 0 for no effect and ±100 for the full control effect
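Luciferase-expressing parasites in RBCs, 2% Hct / 0.1% parasitemia final; RPMI 1640 + 0.5% Albumax; 37 C, 5% CO2, one generation; luminescence read-out, lower signal = inhibition.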
SARS PLpro yeast – blocks SARS-CoV papain-like protease in a yeast assay; S. cerevisiae expressing SARS-CoV PLpro, growth rescue; Potency, µM (series often up to 32.9 µM), without a hit: at the highest dose activity, positive = growth rescue, most hits filed as activators; 330,000 compounds, 0.19% hits; AID 485353; note: potency is the fitted concentration of half-maximal effect; 0% is about no effect; nearly all actives have a fitted effect of over 55% in size
Cycloheximide cs – counter-screen hit for Shiga toxin inhibitors, cycloheximide; cell reporter, cycloheximide protein synthesis inhibition counterscreen; max response, %; 300,000 compounds, 12% hits; AID 2314; in the data active = max response mostly above about 13%, no sharp cut-off; inactive = mostly below about 14%; note: read at 38.3 µM for the half of the compounds with a filed dose; 0% is about no effect
Shiga toxin inh – blocks Shiga toxin action in Vero cells; Vero cells, Shiga toxin protein synthesis inhibition reporter; 290,000 compounds, 9.2% hits; AID 2315; inhibition, % at 38.7 µM; in the data active = inhibition mostly above about 28%, no sharp cut-off; inactive = mostly below about 43%; note: 0% is about no effect
* marks the source's active call; other numbers are inactive results; i = inactive; ? = inconclusive; · = not tested or not shown; [ ] = another dose, or the depositor's remark. Unless noted, calls come from the whole dose curve.

SMILES	Pf growth 96h	NS1 function inh	Pf growth 48h	SARS PLpro yeast	Cycloheximide cs	Shiga toxin inh
Cc1cccc(NC(=O)COc2ccccc2)c1	6%	-60%	45%	-2%	33*	129*
O=C(COc1ccccc1)N(Cc1cc2ccccc2[nH]c1=O)CC1CCCO1 (stereo not given)	11%[5.75 µM]	3%	?	0%	25*	41
COc1ccccc1CNC(=O)C1CCN(S(=O)(=O)c2ccc3c(c2)NC(=O)CO3)CC1	10µM*	-9%	-12%	0%	-1	-2
Cc1ccc(-n2nc(C)c(NC(=O)CCl)c2C)cc1	-102%	-5%	3.7µM*	?	-1	10
O=c1[nH]c(COc2ccc(Cl)cc2Cl)nc2ccccc12	151%	1%	104%	-2%	38*	41*
O=C(NCC(=O)N1CCCC1)c1cccs1	·	-4%	35%	1%	17*	26*
CCOC(=O)C1CCN(c2cc3c(cc2NC(=O)c2ccc(OC)c(OC)c2)n(C)c(=O)n3C)CC1	?	-1%	8.3µM*	-2%	2	-5
Cc1c(NC(=O)C(C)OC(=O)c2c3c(nc4ccccc24)CCC3)c(=O)n(-c2ccccc2)n1C (stereo not given)	?	11%	?	11%	1	-2
CCOC(=O)N1CCc2c(sc3nc4n(c(=O)c23)N=C(c2ccc(OC)cc2)CS4)C1	?	6%	0.47µM*	-1%	-3	3
COc1ccccc1NS(=O)(=O)/C=C/c1ccccc1	8.3µM*	-13%	-6%	-9%	0	-8
COC(=O)c1cccc(-n2cnnn2)c1	4%	3%	8%	6%	-3	-3
Cc1ccccc1C(=O)Nc1ccc(N2CCN(C(=O)c3ccco3)CC2)cc1	?	4%	-8%	1%	-8	36
O=C(O)c1ccc(-c2nc(-c3ccc(Cl)c(Cl)c3)cs2)cc1	0%	·	40%	1%	37*	141*
O=C1c2ccccc2C(=O)N1CCc1c[nH]c2ccc(O)cc12	3.3µM*	2%	32%	1%	34*	46
CS(=O)(=O)N1CCN(c2ccc(NC(=O)c3ccccc3)cc2)CC1	13%	·	131%	-1%	37*	82*
O=C(CCNc1ccc(Cc2ccncc2)cc1)c1ccc([N+](=O)[O-])cc1	?	-49%	-2%	-5%	7	-6
O=C(N/N=C/c1c[nH]c2ccccc12)c1ccncc1	12µM*	-1%	12%	-7%	-1	13
CC(C)(CO)NC(=O)CCCOc1ccc(Cl)cc1Cl	77%	-2%	84%	3%	50*	54*
COc1cccc(C(=O)NNC(=O)Cc2cccs2)c1	3%	7%	?	0%	-3	-10
CCCCCNCC(=O)Nc1cccc(C(=O)Nc2cccc(C(F)(F)F)c2)c1	3.3µM*	-1%	4.7µM*	0%	-2	6
Cc1ccc(C)c(NC(=O)c2cnccn2)c1	?	4%	-6%	4%	-2	·
CC(=O)CC(=O)Nc1cccc2c1CCCC2	4%	11%	36%	9%	-5	49
CCOc1ccc(N=CNc2ccc(OCC)cc2)cc1	?	3%	-2%	2%	1	20
CCOc1ccc2nc(NC3=NC(C)(C)C=C(C)N3)nc(C)c2c1	?	-1%	·	8%	-3	-12
CCc1ccc(NC(=O)CS(=O)CC(=O)Nc2ccc(-n3cnnn3)c(C)c2)cc1 (stereo not given)	-6%	11%	8%	7%	-5	-5
SMILES	Pf growth 96h	NS1 function inh	Pf growth 48h	SARS PLpro yeast	Cycloheximide cs	Shiga toxin inh
C/C(=N\Nc1ncc(Cl)cc1Cl)c1ccc(N2CCOCC2)cc1	21%	·	24%	-35%	38*	85*
CCOC(=O)CCNC(=O)N1CCCC(CCC(=O)N(C)CCc2ccccn2)C1 (stereo not given)	5%	-1%	27%	0%	2	-4
NS(=O)(=O)c1ccc(NC(=O)Cn2ncc3c2-c2ccccc2OC3)cc1	?	6%	·	2%	-5	-20
O=C1C=C(c2ccc(Cl)c(C(F)(F)F)c2)C[C@@H](c2ccc(Cl)cc2)C1	-1%	·	?	5%	·	·
CCC(=O)Nc1ccc(C(=O)NNC(=O)c2cccs2)cc1	0%	1%	7%	?	0	19
Cc1nn(C)cc1CN(C)C(=O)c1cc(COc2ccc(F)cc2F)on1	?	1%	-7%	0%	-3	17
O=C(Nc1ccc(Cl)c(C(F)(F)F)c1)N1CCCC(O)C1 (stereo not given)	0.66µM*	-3%	22%	-6%	9	14
Cc1ccc(NC(=O)COC(=O)[C@H](C)NC(=O)c2ccccc2)cc1S(=O)(=O)N1CCOCC1	43%	-8%	2%	-1%	-1	-16
COc1ccc(CN2C(=O)c3ccccc3C2=O)cc1	0%	-16%	?	2%	-2	-1
Cc1ccc(NS(=O)(=O)c2ccc(-c3ccc(=O)[nH]n3)o2)cc1N(C)C	-13%	5%	18%	4%	44*	60*
COc1ccc(CCC(=O)Nc2nc3ccccc3[nH]2)cc1	130%	-3%	·	-4%	19*	42
COc1cc(OC)c(NC(=O)c2sc3ncn(CC(=O)N4CCN(c5ccccn5)CC4)c(=O)c3c2C)cc1Cl	?	2%	-29%	0%	0	0
CN(C)CCC(=O)N1c2ccccc2Sc2ccc(C(F)(F)F)cc21	0%	-7%	29%	-5%	-3	-10
O=C(CCN1C(=O)c2cccc3cccc(c23)C1=O)N1CCOCC1	?	·	204%	1%	26*	94*
Cc1ccc2nsnc2c1NC(=O)c1sc2ccccc2c1Cl	73%	2%	-3%	-3%	-3	-8
COc1cc(/C=N/Nc2nc(C)cc(=O)[nH]2)ccc1OC(=O)c1cccnc1	-27%	·	-1%	3%	1	2
Cc1onc(-c2c(F)cccc2Cl)c1C(=O)NCCc1ccncc1	2%	7%	?	3%	6	-8
Cc1ccc2oc(-c3cccc(NC(=O)c4ccc(Br)o4)c3)nc2c1	125%	-3%	·	9%	26*	38
O=C(Cc1ccc([N+](=O)[O-])cc1)Nc1cccc(C(F)(F)F)c1	?	-20%	-10%	8%	-4	-4
Cc1ccccc1C1CC(=O)Oc2cc(C)c(Cl)c(C)c21 (stereo not given)	·	·	·	·	-1	i
CCN(Cc1cccs1)C(=O)CN1C(=O)NC(c2ccccc2)(c2ccccc2)C1=O	13µM*	·	?	-2%	·	·
C/C=N\NC(=O)COc1cc(C)ccc1C	16%	0%	-16%	-1%	-1	-8
COc1ccc2[nH]c(=O)c(CN(CC3CCCO3)C(=O)Nc3ccc(F)cc3)cc2c1 (stereo not given)	27%	-30%	26%	7%	-2	10
COc1cc(C(=S)N2CCN(C(c3ccccc3)c3ccccc3)CC2)cc(OC)c1O	9%	-22%	?	-1%	-2	-3

High-throughput results deposited in PubChem BioAssay by National Center for Advancing Translational Sciences (NCATS).
